In PubChem BioAssay (NCATS):
“And” between values parts separate entries of the source, which are not always exact repeats. Identical values can stand only once. Records with an inconclusive call do not appear. The source made the active and inactive calls. Calls come from the whole dose curve; as a rule, active = well fitted curve in the direction sought with a large enough effect; inconclusive = small, poorly fitted or top-dose-only effect, or another doubt; inactive = no such curve, though single readings can be large; an effect the other way counts as inactive or inconclusive.

Assays:
[1] = qHTS of pediatric cancer cell lines to identify multiple opportunities for drug repurposing: Primary screen for A673 cells (AID 1347092); note: nearly all actives have a fitted effect of over 45% in size; note: potency is the fitted concentration of half-maximal effect
Summary of the method: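 A673 cells (500-1,000 cells/well) were treated 48 hours at 37 degrees C with compounds at 11-point (0.78 nM to 46 µM) or 8-point (0.59 nM to 46 µM) dilutions. Viability read by CellTiter-Glo luminescence; concentration-response curves fitted.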

[2] = qHTS of pediatric cancer cell lines to identify multiple opportunities for drug repurposing: Primary screen for SK-N-MC cells (AID 1347093); note: potency is the fitted concentration of half-maximal effect
Summary of the method: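 Metabolically active cells were quantified by ATP-dependent luminescence (CellTiter-Glo, 15 min at room temperature) following 48 h treatment. Cells had been plated at 500-1,000 per well and settled for 5 h beforehand.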

[3] = qHTS of pediatric cancer cell lines to identify multiple opportunities for drug repurposing: Primary screen for NB1643 cells (AID 1347099); note: nearly all actives have a fitted effect of over 50% in size; note: potency is the fitted concentration of half-maximal effect
Summary of the method: (§1)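 Cells plated at 500-1,000/well in growth medium, compounds added after 5 h. MIPE tested at 11 points (from 0.78 nM), NPC at 8 points (from 0.59 nM). CellTiter-Glo luminescence after 48 h; concentration-response curves from primary screen.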

[4] = qHTS of pediatric cancer cell lines to identify multiple opportunities for drug repurposing: Primary screen for BT-37 cells (AID 1347094); note: potency is the fitted concentration of half-maximal effect
Summary of the method: as §1

[5] = qHTS of pediatric cancer cell lines to identify multiple opportunities for drug repurposing: Primary screen for NB-EBc1 cells (AID 1347095); note: potency is the fitted concentration of half-maximal effect
Summary of the method: as §1

[6] = qHTS of pediatric cancer cell lines to identify multiple opportunities for drug repurposing: Primary screen for U-2 OS cells (AID 1347096); note: nearly all actives have a fitted effect of over 50% in size
Summary of the method: (§2)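 Viability after 48 h compound treatment at 37C, 500-1,000 cells/well, read as ATP luminescence with CellTiter-Glo. Primary screens used 11-point (MIPE, 0.78 nM-46 µM) or 8-point (NPC, 0.59 nM-46 µM) final concentrations; follow-up screens used 11-point dilutions.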

[7] = qHTS of pediatric cancer cell lines to identify multiple opportunities for drug repurposing: Primary screen for LAN-5 cells (AID 1347100); note: potency is the fitted concentration of half-maximal effect
Summary of the method: as §2

[8] = qHTS of pediatric cancer cell lines to identify multiple opportunities for drug repurposing: Primary screen for Saos-2 cells (AID 1347097); note: nearly all actives have a fitted effect of over 40% in size; note: potency is the fitted concentration of half-maximal effect
Summary of the method: as §1

[9] = qHTS of pediatric cancer cell lines to identify multiple opportunities for drug repurposing: Primary screen for SK-N-SH cells (AID 1347098); note: nearly all actives have a fitted effect of over 65% in size; note: potency is the fitted concentration of half-maximal effect
Summary of the method: (§3)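 Cells (500-1,000/well) rested 5 h, then received compounds for 48 h; metabolically active cells were measured by CellTiter-Glo luminescence. Final concentrations spanned up to 46 µM (MIPE, 11-point) or 0.59 nM-46 µM (NPC, 8-point) in primary screens, 11-point in follow-ups.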

[10] = qHTS of pediatric cancer cell lines to identify multiple opportunities for drug repurposing: Primary screen for BT-12 cells (AID 1347101); note: nearly all actives have a fitted effect of over 25% in size; note: potency is the fitted concentration of half-maximal effect
Summary of the method: as §3

Measured: Potency

Cn1cnc2c(F)c(Nc3ccc(Br)cc3Cl)c(C(=O)NOCCO)cc21
active: [1] 2.35 µM | [2] 2.64 µM | [3] 9.35 µM

Cc1cnc(Nc2ccc(OCCN3CCCC3)cc2)nc1Nc1cccc(S(=O)(=O)NC(C)(C)C)c1
active: [2] 18.7 µM | [3] 23.5 µM
inactive: [4] | [5] | [6] | [7]

O=C1CCc2cc(OCCCCc3nnnn3C3CCCCC3)ccc2N1
not listed: [2] | [3]
inactive: all other assays above

COc1cc(F)c(F)c(Nc2ccc(I)cc2F)c1NS(=O)(=O)C1(C[C@H](O)CO)CC1
active: [2] 16.6 µM
inactive: [4] | [5] | [3] | [7]

Cc1oncc1C(=O)Nc1ccc(C(F)(F)F)cc1
active: [2] 6.68 µM
inactive: [4] | [6] | [8] | [3] | [7]

Cc1ccccc1C(C(=O)NC1CCCC1)N(C(=O)Cn1cnc2ccccc21)c1cccc(F)c1 (stereo not given)
inactive: [1] | [6] | [9] | [7]

Cc1cc([C@@H](C)Nc2ccccc2C(=O)O)c2nc(N3CCOCC3)cc(=O)n2c1
active: [2] 0.191 µM | [4] 55.9 µM | [5] 24.1 µM | [9] 9.87 µM | [3] 6.05 µM | [7] 34 µM
inactive: [6]

CCOC(=O)C1=C[C@]2(CC)CCCN3CCc4c(n1c1ccccc41)[C@@H]32
active: [2] 13.2 µM
inactive: [4] | [5] | [6] | [3] | [10]

O=c1[nH]cnc2[nH]ncc12
not listed: [2] | [8]
inactive: all other assays above

O=C(Nc1cccnc1)N1CCC(Cc2cccc(Oc3ccc(C(F)(F)F)cn3)c2)CC1
inactive: [6] | [9] | [3]
active: [1] 11.8 µM | [10] 10.9 µM

CCCC(CCC)C(=O)O
not listed: [2]
inactive: all other assays above

C1COC(NC(C2CC2)C2CC2)=N1
not listed: [2] | [5]
inactive: all other assays above

COCC(=O)NCC=Cc1ccc2ncnc(Nc3ccc(Oc4ccc(C)nc4)c(C)c3)c2c1
active: [1] 4.69 µM | [8] 16.6 µM | [3] 20.9 µM | [7] 18.7 µM | [10] 19.3 µM
inactive: [6]

Nc1nc2c(ncn2COCCO)c(=O)[nH]1
not listed: [2]
inactive: all other assays above

Cc1ccc(N(CC2=NCCN2)c2cccc(O)c2)cc1
active: [1] 18.7 µM and 16.8 µM
inactive: [4] | [5] | [6] | [3] | [7]

CNCc1ccc(-c2[nH]c3cc(F)cc4c3c2CCNC4=O)cc1
active: [1] 4.69 µM
inactive: [6] | [10]

CC(C)C[C@H](NC(=O)[C@@H](O)[C@H](N)Cc1ccccc1)C(=O)O
active: [2] 29.6 µM | [4] 27.3 µM | [8] 18.7 µM | [9] 24.1 µM | [10] 30.6 µM
inactive: [6]

CCN(CC)CCCC(C)Nc1nc(C)cc(Nc2ccc3nc(C)cc(N)c3c2)n1 (stereo not given)
not listed: [1] | [8]
inactive: all other assays above

Nc1nc2[nH]cc(CCc3ccc(C(=O)N[C@@H](CCC(=O)O)C(=O)O)cc3)c2c(=O)[nH]1
active: [2] 0.132 µM | [5] 1.48 µM
not listed: [1] | [8]
inactive: all other assays above

Cc1c(C)c2c(c(C)c1O)CCC(C)(COc1ccc(CC3SC(=O)NC3=O)cc1)O2 (stereo not given)
not listed: [2] | [5] | [10]
inactive: all other assays above

COc1ccc(COc2cc3oc(=O)c4cc(C(C)O)ccc4c3cc2OC)cc1 (stereo not given)
active: [5] 10.5 µM | [8] 14.8 µM
inactive: [6] | [3] | [7]

CCc1cc(Nc2nccc(-c3c(-c4ccc(OC)c(C(=O)Nc5c(F)cccc5F)c4)nc4ccccn34)n2)c(OC)cc1N1CCC(N2CCN(S(C)(=O)=O)CC2)CC1
inactive: [6] | [3]
active: [9] 21.5 µM

CC1(C)CNc2cc(NC(=O)c3cccnc3NCc3ccncc3)ccc21
inactive: [6]
active: [5] 9.35 µM | [7] 20.9 µM

CCOc1cc(C=C2C(=O)N(c3ccccc3)N=C2C)cc(Cl)c1OCC(=O)OC
inactive: [4] | [6] | [8] | [10]
active: [2] 11.8 µM | [7] 18.7 µM
